# PubChem BioAssay (NCATS)
# Records with an inconclusive call do not appear. Active and inactive are the calls of the source. Calls come from the whole dose curve; as a rule, active = well fitted inhibition curve with a large enough effect; inconclusive = small, poorly fitted or top-dose-only effect; inactive = no such curve, though single readings can be large or run the other way.
# Biological target: Rap guanine nucleotide exchange factor 3 (Homo sapiens) (UniProt O95398)
# Test: Counterscreen qHTS for antagonist of cAMP-regulated guanine nucleotide exchange factor 3 (EPAC1) (AID 1645888); note: % of control where 0% means no effect
# Settings: Rap1B-BODIPY-GDP nucleotide exchange, fluorescence; series mostly up to 154 µM; activity change, negative = inhibition: at the top concentration
# Source text: Assay Provider (PI): Xiaodong Cheng Ph.D. The University of Texas Medical Branch, […], TX MLPCN Grant: NS066510 In multi-cellular eukaryotic organisms, the effects of cAMP are transduced by two ubiquitously-expressed intracellular cAMP receptors, the classic protein kinase A/cAMP-dependent protein kinase (PKA/cAPK) and the more recently discovered exchange protein directly activated by cAMP/cAMP-regulated guanine nucleotide exchange factor (EPAC/cAMP-GEF). Both PKA and EPAC are ubiquitously expressed in all tissues, and an increase in intracellular cAMP levels will lead to the activation of both PKA and EPAC. Therefore, careful dissections of the individual role and relative contribution of EPAC and PKA within the overall cAMP signaling in various model systems are critical for further elucidating the mechanism of cAMP signaling. To date no EPAC-specific antagonists and agonist, as well as isoform-specific agonists have been reported, and developing EPAC-specific pharmacological probes to determine the physiological functions that EPAC play in the overall cAMP-mediated signaling remains a major challenge within the research field. Furthermore, identified regulators of EPAC may lead to new mechanism-based therapeutic strategies specifically targeting the EPAC / cAMP-signaling components as EPAC has been implicated to play important roles in major human pathological conditions such as diabetes, heart disease, and cancer. This qHTS will be used to screen the Molecular Libraries Small Molecule Repository (MLSMR) as a concentration-titration series using the NCGC unique quantitative screening (qHTS) platform to find activators for EPAC1. In addition, this assay will also be used as a counterscreen for the EPAC2 qHTS. This fluorescent based assay is developed and validated for EPAC1 that measures exchange using EPAC effector Rap1 complex with BODIPY-GDP, a GDP analog with a tethered fluorophores. Activators are identified by monitoring the change in fluorescence signal as the exchanged free BODIPY-GDP has a reduced fluorescence compared to Rap1-bound BODIPY-GDP. Increase in signal (activation) is the desired outcome for the EPAC1 agonist while no activity in this assay is desired for the EPAC2 agonist counterscreen. Reference: [1] de Rooij, J., Zwartkruis, F. J., Verheijen, M. H., Cool, R. H., Nijman, S. M., Wittinghofer, A., and Bos, J.L. (1998) Nature 396, 474-477. Kawasaki, H., Springett, G. M., Mochizuki, N., Toki, S., Nakaya, M., Matsuda, M., Housman, D. E., and Graybiel, A. M. (1998) Science 282, 2275-2279.
# EPAC1 Counterscreen PROTOCOL TABLE SEQUENCE No. (e.g., 1, 2, 3, etc.); […] (e.g., Cells, Incubation, Reagent, etc.); VALUE and DESCRIPTION. 1. Reagent. 3 uL. [1x] 250 nM Rap1B-BODIPY-GDP, and 50 uM GDP. 2a. Compound. 23 nL. Control 6,572 uM cAMP (working concentration). 2b, 2c. Compound. 23 nL. Control activator and inhibitor; 234 - 30,000 uM cAMP and 16.4 - 10,000 uM. 2d. Compound. 46 nL. MLSMR follow-up library; 0.64 - 10,000 uM. 3. Time. 15 sec, 1000rpm. Centrifuge. 4. Time. 5 min. Incubation at room temperature. 5. Detector. Fluorescence. (Read 1), Ex/Em = 480 nm / 540 nm. 6. Time. 30 min. Incubation at room temperature. 7. Detector. Fluorescence. (Read 2), Ex/Em = 480 nm/ 540 nm. 8. Reagent. 1uL. Dispense either [4x] 10 uM cAMP or buffer. 9. Time. 15 sec, 1000 rpm. Centrifuge. 10. Time. 5 min. Incubation at room temperature. 11. Detector. Fluorescence. (Read 3), Ex/Em = 480 nm / 540 nm. 12. Time. 30 min. Incubation at room temperature. 13. Detector. Fluorescence. (Read 4), Ex/Em = 480 nm / 540 nm. NOTES (numbers refer to Sequence numbers above; values are from representative experiments) 1. Medium-binding black solid-bottom Greiner plates (789176-F). Dispense 3 uL of [1x] 250 nM Rap1B-BODIPY-GDP, and 50 uM GDP into columns 1 to 48. 2a. Control compound cAMP (6,572 uM, column 3, rows 1 to 32) single pin-transferred for a [final] of 50 uM. 2b. […]
# Sequence of Rap guanine nucleotide exchange factor 3 (Homo sapiens) (O95398 whole entry, looked up): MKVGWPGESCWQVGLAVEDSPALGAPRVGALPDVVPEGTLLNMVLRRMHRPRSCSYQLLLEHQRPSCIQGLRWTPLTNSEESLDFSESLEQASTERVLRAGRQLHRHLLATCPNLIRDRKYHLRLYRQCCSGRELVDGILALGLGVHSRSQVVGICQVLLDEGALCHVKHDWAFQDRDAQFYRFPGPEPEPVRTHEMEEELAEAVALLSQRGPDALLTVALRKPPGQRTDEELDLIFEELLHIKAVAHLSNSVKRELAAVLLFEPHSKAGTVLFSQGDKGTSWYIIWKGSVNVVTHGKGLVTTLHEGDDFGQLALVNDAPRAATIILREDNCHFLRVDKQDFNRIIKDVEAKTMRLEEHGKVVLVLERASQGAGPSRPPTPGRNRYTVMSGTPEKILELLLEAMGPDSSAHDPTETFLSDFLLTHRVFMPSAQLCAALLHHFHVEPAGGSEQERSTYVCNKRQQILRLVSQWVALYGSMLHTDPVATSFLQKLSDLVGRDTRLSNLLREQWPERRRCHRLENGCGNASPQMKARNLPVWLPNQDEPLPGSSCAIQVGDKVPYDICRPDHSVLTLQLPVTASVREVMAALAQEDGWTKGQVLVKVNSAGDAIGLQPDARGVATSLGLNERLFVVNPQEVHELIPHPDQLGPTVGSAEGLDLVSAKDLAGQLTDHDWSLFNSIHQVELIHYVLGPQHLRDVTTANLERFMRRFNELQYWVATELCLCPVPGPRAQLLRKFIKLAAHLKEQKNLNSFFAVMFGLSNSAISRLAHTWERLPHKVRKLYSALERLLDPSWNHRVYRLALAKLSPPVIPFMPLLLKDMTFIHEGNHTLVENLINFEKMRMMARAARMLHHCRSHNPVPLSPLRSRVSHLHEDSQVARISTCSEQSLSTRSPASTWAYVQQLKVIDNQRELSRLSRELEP
row,Structure (SMILES),"activity change, negative = inhibition"
1,COc1ccc2c(c1)Cc1sc(NC(=O)c3ccccc3Br)nc1-2,36.7% (inactive)
2,N#C/C(=N\Nc1cccc(C(F)(F)F)c1)C(=O)c1ccsc1,2.21% (inactive)
3,CC(=O)Nc1scc(-c2ccccc2)[n+]1-c1ccc(C)cc1,-4.14% [at 30.8 µM] (inactive)
4,Cn1c(/C(C#N)=C/c2ccc(-c3ccc(S(N)(=O)=O)cc3)o2)nc2ccccc21,321% (inactive)
5,COc1ccc(-c2nn(-c3ccccc3)cc2/C=C2/SC(=S)N(CCC(=O)O)C2=O)cc1,12.7% (inactive)
6,COc1ccc(C(C(=O)NC(C)(C)C)n2c(=O)c(-c3cc4ccccc4[nH]3)nc3ccccc32)cc1 (stereo not given),2.06% (inactive)
7,C=CCn1c(=O)/c(=C/c2ccc(C)o2)s/c1=C(/C#N)C(=O)c1ccccc1,-7.69% [at 30.8 µM] (inactive)
8,O=C1NC[C@H](Cc2ccc(O)cc2)N(C[C@@H]2CCCN2C[C@H](Cc2ccc(O)cc2)N2C[C@H](Cc3ccccc3)N(CC3CCCCC3)C(=O)C2=O)C1=O,-13.5% [at 30.8 µM] (inactive)
9,Cc1ccc2sc(N(CCCN(C)C)C(=O)c3nc4ccccc4s3)nc2c1C,14.6% (inactive)
10,CCN(CC(=O)Nc1ccc(OC)cc1)C(=O)Cc1cccs1,-46.2% (inactive)
11,COc1ccc2[nH]cc(S(=O)(=O)c3ccc(C)cc3)c2c1,-8.88% (inactive)
12,O=C(O)CCn1cc(C2CC(c3ccccc3)=NN2c2ccccc2)c(-c2ccccc2)n1 (stereo not given),1.5% (inactive)
13,COc1cc(OC)cc(-c2cc3ccc(OC)cc3cn2)c1,0.142% (inactive)
14,COc1ccc(C)cc1NC(=O)c1ccccc1NS(=O)(=O)c1ccc(Cl)s1,11% (inactive)
15,COc1cc(C(=O)c2ccccc2)c([N+](=O)[O-])cc1OC,2.49% (inactive)
16,CC1CCCN(c2nc3ccccc3nc2C(C#N)S(=O)(=O)c2ccccc2)C1 (stereo not given),31.5% (inactive)
17,CN(c1ccccc1)c1ccc(/C=C(/CCC(=O)O)c2nc3ccccc3s2)cc1[N+](=O)[O-],-20.1% (inactive)
18,c1ccc(Oc2nc(-c3cccnc3)nc3ccccc23)cc1,-26.6% (inactive)
19,COc1ccc(C2CC(=O)Oc3cc(C)cc(C)c32)cc1 (stereo not given),16.2% (inactive)
20,CC1=NN(c2nc(-c3ccccc3)cs2)C(=O)C1,10.9% (inactive)

row,Structure (SMILES),"activity change, negative = inhibition"
1,CCOC(=O)C1=C(C)NC(C)=C(C(=O)OCC)C1c1ccc([N+](=O)[O-])s1,-12% (inactive)
2,Cc1oc2cc([N+](=O)[O-])c(O)c([N+](=O)[O-])c2c1C(=O)c1ccc(Br)cc1,10.5% (inactive)
3,COc1ccc(NC(=O)CSc2nc(O)cc(=O)n2-c2ccc(OC)cc2)cc1,19.7% (inactive)
4,Cc1cccc(NC(=O)Cn2c(O)c(N=NC(=O)c3ccccc3O)c3ccccc32)c1,-9.76% (inactive)
5,Cc1cccc(N2CCN(S(=O)(=O)c3ccc4c(c3)CCN4C(=O)CCC(=O)O)CC2C)c1 (stereo not given),45.2% (inactive)
6,COc1ccc(S(=O)(=O)Nc2ccc3cn[nH]c3c2)cc1C,-5.08% (inactive)
7,O=C(OCCN1C(=O)c2cccc3c(N4CCOCC4)ccc(c23)C1=O)c1cccc(Cl)c1,307% (inactive)
8,CCOc1ccc(NC(=O)/C(C#N)=C/c2ccc(N3CCCC3)c(C)c2)cc1,15.4% [at 30.8 µM] (inactive)
9,CSC1=NSC2=NC(=O)/C(=C/c3coc4ccccc4c3=O)C(=N)N12,286% (inactive)
10,O=C1Cc2ccccc2C(=O)N1,11.4% (inactive)
11,O=C(Nc1sc2c(c1C(=O)O)CCCC2)c1ccc(Cl)cc1,-8.59% [at 30.8 µM] (inactive)
12,COc1cc(C2NC(=O)c3c(sc4c3CCN(C)C4)N2)cc(Br)c1OC(=O)c1ccc(C)cc1 (stereo not given),36.3% (inactive)
13,O=C(O)c1ccc(/C=N/NC(=O)c2cc(-c3ccc4c5c(cccc35)CC4)n[nH]2)cc1,21.1% (inactive)
14,CCCN1C(=O)c2[nH]nc(-c3ccc(F)cc3)c2C1c1ccc(O)c(OCC)c1 (stereo not given),-5.51% (inactive)
15,O=C1C(O)=C(O)C(=O)c2ccccc21,77.7% (inactive)
16,N#Cc1c(Nc2ccccc2)sc(C(=O)c2ccccc2)c1N,13.4% [at 30.8 µM] (inactive)
17,O=C(CN1C(=O)N/C(=C\c2ccccc2OCc2ccc(C(=O)O)cc2)C1=O)Nc1ccc(F)cc1,9.53% (inactive)
18,COc1ccc(S(=O)(=O)Nc2cc(SCC(=O)O)c(O)c3ccccc23)cc1,31.3% (inactive)
19,Cc1ccc(-c2c3c(=O)n(C)c(=O)n(C)c3c3c(C(F)(F)F)nc4ccccc4n23)cc1,0.028% (inactive)
20,Cc1c2ccccc2nc2c(F)c(NC(C)C)c(F)c(F)c12,16.9% (inactive)
